Measured values published in PubChem BioAssay (EPA / NIEHS).
Results filed as inconclusive are left out. Active and inactive are the calls of the source. Rule for the calls, unless noted: active = hit-call score of the fitted dose curve at least 0.9, where 1 is the maximum; inactive = score below 0.9.

Tests used:
[1] = ACEA_ER_80hr: ACEA Biosciences xCELLigence Real-Time Cell Analysis on Estrogen Receptor Agonism for Proliferation (AID 2282667; active = hit-call score of the fitted dose curve at least 0.9, where 1 is the maximum); details: T47D proliferation, impedance (xCELLigence), 80 h
How it was run: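 Cell-growth kinetics were measured by impedance in T47D cells treated continuously with compound (top 100 uM final, 1:4 steps, 8 points). Activity at 80 h was scored as signal gain over the DMSO baseline.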

[2] = ATG_CRE_CIS: Attagene CIS-FACTORIAL HepG2 Assay for human cAMP Responsive Element (CRE) binding protein 3 (AID 2282926); details: HepG2 CRE cis-reporter, Attagene multiplexed mRNA; actives raise or lower the signal
How it was run: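 Cells carrying cis-regulated reporter constructs respond through their own endogenous factors. After 24 h treatment, RNA is reverse-transcribed, amplified, labelled and sized by capillary electrophoresis; up- and down-regulation are both scored against vehicle.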

[3] = target: CCAAT/enhancer-binding protein beta (Homo sapiens) (UniProt P17676); experiment: ATG_C_EBP_CIS: Attagene CIS-FACTORIAL HepG2 Assay for human CCAAT/Enhancer Binding Protein (C/EBP) beta (AID 2282927); details: HepG2 Attagene cis-factorial transcription factor reporter; actives raise or lower the signal
How it was run: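 Transiently transfected HepG2 (MRTU library, endogenous TF-driven promoters); 24 h dosing; total RNA → oligo(dT) RT → PCR → 6-FAM primer extension → HpaI digest → CE; fit bidirectionally vs DMSO.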

[4] = ATG_CMV_CIS: Attagene CIS-FACTORIAL HepG2 Assay for human CMV (Internal Marker) (AID 2282928); details: HepG2 CMV promoter reporter, transcription factor profiling; actives raise or lower the signal;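 note: endpoint acts as a background internal control marker rather than a target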
How it was run: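 Fluorescence intensity of RT-PCR-derived reporter fragments, resolved by capillary electrophoresis, gives the signal. HepG2 liver cells bearing transfected cis-element reporters were treated 24 h; activity in either direction was fit relative to DMSO-treated controls.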

[5] = ATG_DR4_LXR_CIS: Attagene CIS-FACTORIAL HepG2 Assay for human Liver X Receptor (LXR), DR4 submotif (AID 2282929); details: HepG2 Attagene DR4 cis-reporter, mRNA transcription; actives raise or lower the signal
How it was run: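 Endogenous factor activity at a DR4 cis-element is read as reporter mRNA in transiently transfected HepG2 cells. Exposure lasts 24 h; transcripts are amplified, fluorescently labelled and sized by capillary electrophoresis, with DMSO as baseline.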

[6] = target: Aryl hydrocarbon receptor (Homo sapiens) (UniProt P35869); experiment: ATG_Ahr_CIS: Attagene CIS-FACTORIAL HepG2 Assay for human Aryl Hydrocarbon Receptor (Ahr) (AID 2282930); details: HepG2 AhR cis-factorial reporter transcription; actives raise or lower the signal
How it was run: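 Read-out: reporter mRNA quantified by RT-PCR with fluorescent primer extension and capillary electrophoresis. Human HepG2 liver cells carried transfected cis-promoter reporter units and were exposed to chemical for 24 h; gain or loss fitted relative to DMSO.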

[7] = ATG_AP_1_CIS: Attagene CIS-FACTORIAL HepG2 Assay for human Activator Protein 1 (AP-1) (AID 2282931); details: HepG2 Attagene cis-factorial AP-1 reporter mRNA; actives raise or lower the signal
How it was run: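 Fluorescence of labelled PCR fragments separated by capillary electrophoresis gives reporter mRNA levels. HepG2 with transfected cis-regulated reporter units, 24 h exposure; DMSO serves as baseline for bidirectional curve fits.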

[8] = ATG_AP_2_CIS: Attagene CIS-FACTORIAL HepG2 Assay for human Activator Protein 2 (AP-2) (AID 2282932); details: HepG2 AP-2 cis-reporter, Attagene transcription factor profiling; actives raise or lower the signal
How it was run: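 Liver-derived HepG2 line, cis-reporter system measuring endogenous factors; 24 h dosing; reporter mRNA detected by fluorescent RT-PCR and capillary electrophoresis.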

[9] = ATG_BRE_CIS: Attagene CIS-FACTORIAL HepG2 Assay for human Bone Morphogenetic Protein (BMP) Response Element (BRE) (AID 2282933); details: HepG2 BMP response element reporter, Attagene transcription factor profiling; actives raise or lower the signal
How it was run: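 Multiplexed cis-reporter assay, HepG2, 24 h exposure. mRNA from reporter units quantified via RT-PCR/CE; DMSO baseline; bidirectional curve fit.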

[10] = target: Retinoic acid receptor alpha (Homo sapiens) (UniProt P10276); experiment: ATG_DR5_RAR_CIS: Attagene CIS-FACTORIAL HepG2 Assay for human Retinoic Acid Receptor Alpha (RARE), DR5 submotif (AID 2282934); details: HepG2 Attagene cis-factorial RARE DR5 reporter, mRNA; actives raise or lower the signal;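 for AC50: reporter responds to endogenous RAR alpha beta and gamma in HepG2 not RARA alone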
How it was run: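 Read-out: DR5-driven reporter transcript measured by RT-PCR, 6-FAM primer extension, HpaI digest and capillary electrophoresis. Human HepG2 liver cells carry transiently transfected cis-element reporter constructs; dosing lasts 24 h. Gain or loss of signal fitted against DMSO baseline.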

[11] = target: Transcription factor E2F1 (Homo sapiens) (UniProt Q01094); experiment: ATG_E2F_CIS: Attagene CIS-FACTORIAL HepG2 Assay for human E2F Transcription Factor 1 (AID 2282935); details: HepG2 Attagene cis-reporter, E2F reporter RNA transcripts; actives raise or lower the signal
How it was run: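 Liver-derived HepG2 cells expressing transfected promoter-driven reporter units received test chemical for 24 hours. Signal gains or losses were fitted bidirectionally against DMSO.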

[12] = ATG_E_Box_CIS: Attagene CIS-FACTORIAL HepG2 Assay for human Enhancer Box (E-box) (AID 2282936); details: HepG2 E-box cis-reporter transcription, actives raise or lower the signal
How it was run: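 In this cell-based setup, HepG2 cells bearing transfected promoter-driven reporter units were exposed to chemicals for 24 h; reporter transcripts were amplified, 6-FAM-labelled, cut with HpaI and sized by capillary electrophoresis.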

[13] = ATG_M_61_CIS: Attagene CIS-FACTORIAL HepG2 Assay for M61 Transcription Factor (Internal Marker) (AID 2282937); details: HepG2 Attagene CIS-FACTORIAL M61 internal marker reporter; actives raise or lower the signal
How it was run: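 This endpoint serves as an internal background control within a multiplexed HepG2 cis-reporter panel. Cells are exposed for 24 h; reporter mRNA is amplified, fluorescently labelled and sized by capillary electrophoresis, with DMSO as negative control.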

[14] = ATG_EGR_CIS: Attagene CIS-FACTORIAL HepG2 Assay for human Early Growth Response 1 (EGR1) (AID 2282938); details: HepG2 Attagene CIS-FACTORIAL EGR reporter mRNA; actives raise or lower the signal
How it was run: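 HepG2, transient MRTU transfection (cis promoters), 24 h compound. RNA → RT (oligo-dT) → PCR → 6-FAM labelling → HpaI cut → CE fluorescence. Bidirectional fit, DMSO baseline.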

[15] = ATG_M_19_CIS: Attagene CIS-FACTORIAL HepG2 Assay for M19 Transcription Factor (Internal Marker) (AID 2282939); details: HepG2 Attagene CIS-FACTORIAL M19 internal marker reporter; actives raise or lower the signal
How it was run: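 Signals come from fluorescence of labelled reporter-specific PCR fragments resolved by capillary electrophoresis, following 24 h treatment of HepG2 cells transfected with cis-promoter reporter units; activity was fitted in both directions relative to DMSO.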

[16] = ATG_ERE_CIS: Attagene CIS-FACTORIAL HepG2 Assay for Estrogen Response Element (ERE) (AID 2282940); details: HepG2 ERE cis-reporter, Attagene RNA transcript; actives raise or lower the signal
How it was run: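 Fluorescence of capillary-separated, FAM-labelled reporter cDNA fragments indicates reporter mRNA levels in HepG2 cells exposed to chemicals for 24 h. Transient transfection with cis-regulated units; data fitted in both directions against DMSO.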

[17] = ATG_Ets_CIS: Attagene CIS-FACTORIAL HepG2 Assay for human Erythroblast Transformation Specific (ETS) (AID 2282941); details: HepG2 ETS cis-reporter transcription, actives raise or lower the signal
How it was run: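 Multiplexed reporter transcript profiling: HepG2, 24 h treatment, total RNA to cDNA, PCR, 6-FAM labelling, HpaI cut, capillary electrophoresis. Gain- or loss-of-signal fitted against DMSO.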

[18] = target: Hepatocyte nuclear factor 3-beta (Homo sapiens) (UniProt Q9Y261); experiment: ATG_FoxA2_CIS: Attagene CIS-FACTORIAL HepG2 Assay for human Forkhead box A2 (FOXA2) (AID 2282942); details: HepG2 cis-reporter transcription factor activity, 24 h; actives raise or lower the signal
How it was run: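 Cells: HepG2, transient multiplex reporter transfection. Exposure 24 h. Detection: reporter-specific RT-PCR, fluorescent labelling, restriction digest, capillary electrophoresis. Analysis: bidirectional curve fit, DMSO as negative control.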

[19] = ATG_FoxO_CIS: Attagene CIS-FACTORIAL HepG2 Assay for human Forkhead box O (FoxO) (AID 2282943); details: HepG2 Attagene cis-reporter, FoxO element, mRNA; actives raise or lower the signal
How it was run: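 Read-out: fluorescence of 6-FAM-labelled reporter cDNA fragments resolved by capillary electrophoresis. Transiently transfected HepG2 cells were dosed for 24 h; activity fitted in both directions relative to DMSO controls.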

[20] = ATG_GATA_CIS: Attagene CIS-FACTORIAL HepG2 Assay for human GATA Binding Protein (AID 2282944); details: HepG2 GATA cis-element reporter, Attagene multiplex mRNA; actives raise or lower the signal
How it was run: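 After transfecting HepG2 cells with multiple cis-regulated reporter units, chemicals are dosed for 24 h; isolated RNA undergoes RT-PCR and fluorescent labeling before capillary electrophoresis, with activity expressed against DMSO.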

Measured: AC50

Sequence of CCAAT/enhancer-binding protein beta (Homo sapiens) (P17676 whole entry, looked up): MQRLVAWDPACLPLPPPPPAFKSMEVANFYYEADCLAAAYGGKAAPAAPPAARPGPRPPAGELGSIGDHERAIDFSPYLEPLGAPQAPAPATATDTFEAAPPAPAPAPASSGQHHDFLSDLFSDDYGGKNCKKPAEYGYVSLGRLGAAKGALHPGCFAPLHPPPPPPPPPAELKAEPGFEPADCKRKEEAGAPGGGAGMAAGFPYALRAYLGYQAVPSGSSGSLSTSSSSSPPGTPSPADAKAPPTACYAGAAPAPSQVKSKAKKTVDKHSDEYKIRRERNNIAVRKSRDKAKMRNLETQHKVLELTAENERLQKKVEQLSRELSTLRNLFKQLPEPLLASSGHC
Sequence of Aryl hydrocarbon receptor (Homo sapiens) (P35869 whole entry, looked up): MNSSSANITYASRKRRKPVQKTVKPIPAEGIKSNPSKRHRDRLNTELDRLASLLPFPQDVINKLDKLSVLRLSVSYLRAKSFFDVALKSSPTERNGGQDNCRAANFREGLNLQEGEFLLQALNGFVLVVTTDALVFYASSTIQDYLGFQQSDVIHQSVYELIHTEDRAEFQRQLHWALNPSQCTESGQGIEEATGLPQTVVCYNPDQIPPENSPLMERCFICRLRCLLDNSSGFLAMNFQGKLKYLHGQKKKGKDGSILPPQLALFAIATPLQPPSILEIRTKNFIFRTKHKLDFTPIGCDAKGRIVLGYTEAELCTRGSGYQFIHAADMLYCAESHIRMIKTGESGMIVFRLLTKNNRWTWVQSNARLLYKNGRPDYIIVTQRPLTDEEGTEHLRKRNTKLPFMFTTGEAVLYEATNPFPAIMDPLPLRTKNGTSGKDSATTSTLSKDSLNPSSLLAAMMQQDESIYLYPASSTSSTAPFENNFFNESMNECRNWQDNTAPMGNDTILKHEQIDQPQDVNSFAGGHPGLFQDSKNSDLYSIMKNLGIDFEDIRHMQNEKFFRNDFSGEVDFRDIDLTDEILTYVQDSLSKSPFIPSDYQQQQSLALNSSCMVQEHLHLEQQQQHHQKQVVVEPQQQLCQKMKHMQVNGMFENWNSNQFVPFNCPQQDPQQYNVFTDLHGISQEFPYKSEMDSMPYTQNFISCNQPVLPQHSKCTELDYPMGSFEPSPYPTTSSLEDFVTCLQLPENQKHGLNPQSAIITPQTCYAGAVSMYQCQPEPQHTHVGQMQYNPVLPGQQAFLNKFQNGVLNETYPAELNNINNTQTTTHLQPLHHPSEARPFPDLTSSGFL
Sequence of Retinoic acid receptor alpha (Homo sapiens) (P10276 whole entry, looked up): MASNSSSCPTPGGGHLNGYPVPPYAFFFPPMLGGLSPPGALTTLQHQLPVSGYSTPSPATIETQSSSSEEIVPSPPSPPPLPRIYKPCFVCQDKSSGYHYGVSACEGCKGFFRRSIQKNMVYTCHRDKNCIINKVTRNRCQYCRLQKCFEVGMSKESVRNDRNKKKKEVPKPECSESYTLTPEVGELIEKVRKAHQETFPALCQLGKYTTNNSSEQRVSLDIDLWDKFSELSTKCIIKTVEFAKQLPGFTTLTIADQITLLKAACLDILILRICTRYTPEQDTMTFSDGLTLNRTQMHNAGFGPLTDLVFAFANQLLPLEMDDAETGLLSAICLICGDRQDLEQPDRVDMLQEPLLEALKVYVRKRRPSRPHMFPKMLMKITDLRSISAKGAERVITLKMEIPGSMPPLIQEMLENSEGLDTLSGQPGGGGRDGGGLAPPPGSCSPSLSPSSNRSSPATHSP
Sequence of Transcription factor E2F1 (Homo sapiens) (Q01094 whole entry, looked up): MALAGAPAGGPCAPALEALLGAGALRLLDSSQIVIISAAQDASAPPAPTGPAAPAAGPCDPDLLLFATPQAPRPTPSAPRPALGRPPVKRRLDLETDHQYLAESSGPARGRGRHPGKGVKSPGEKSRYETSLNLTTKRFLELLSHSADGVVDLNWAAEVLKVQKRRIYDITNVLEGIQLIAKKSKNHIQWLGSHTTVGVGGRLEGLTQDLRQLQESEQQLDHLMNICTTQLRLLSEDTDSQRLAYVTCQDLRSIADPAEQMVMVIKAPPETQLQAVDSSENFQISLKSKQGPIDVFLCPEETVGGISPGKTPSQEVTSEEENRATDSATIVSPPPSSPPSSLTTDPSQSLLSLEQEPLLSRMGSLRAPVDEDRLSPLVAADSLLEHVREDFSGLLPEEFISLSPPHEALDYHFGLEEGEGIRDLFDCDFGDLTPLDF
Sequence of Hepatocyte nuclear factor 3-beta (Homo sapiens) (Q9Y261 whole entry, looked up): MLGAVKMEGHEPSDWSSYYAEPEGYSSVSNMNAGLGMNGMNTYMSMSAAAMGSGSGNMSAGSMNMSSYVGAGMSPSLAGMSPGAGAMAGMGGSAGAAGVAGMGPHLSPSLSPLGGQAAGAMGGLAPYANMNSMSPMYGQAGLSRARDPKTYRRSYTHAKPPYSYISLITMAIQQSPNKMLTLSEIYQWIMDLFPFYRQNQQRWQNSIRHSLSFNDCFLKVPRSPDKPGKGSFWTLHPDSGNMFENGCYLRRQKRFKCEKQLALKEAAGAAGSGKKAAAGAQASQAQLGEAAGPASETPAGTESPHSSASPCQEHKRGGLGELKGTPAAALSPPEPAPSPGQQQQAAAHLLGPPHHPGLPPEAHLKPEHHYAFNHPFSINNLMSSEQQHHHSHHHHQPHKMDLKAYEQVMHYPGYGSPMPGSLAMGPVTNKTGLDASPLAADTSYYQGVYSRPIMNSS

CCCCCCCC/C=C\CCCCCCCC(=O)OCC(O)CO (configuration not stated)
active: [7] 100 µM | [10] 20.5 µM
inactive: all other assays above

CN(N=O)C(=O)N[C@@H]1[C@@H](O)[C@H](O)[C@@H](CO)O[C@@H]1O
inactive: all assays above

C=CCOC(=O)CC(C)C
inactive: all assays above

NC(=O)C(F)(F)C(F)(F)C(F)(F)C(F)(F)C(N)=O
inactive: all assays above

OCCCC(F)(F)C(F)(F)C(F)(F)C(F)(F)C(F)(F)C(F)(F)C(F)(F)C(F)(F)F
active: [1] 21 µM | [9] 64.3 µM | [10] 22 µM
not listed: [15]
inactive: all other assays above

O=C=NCc1cccc(CN=C=O)c1
not listed: [15]
inactive: all other assays above

CC(C)=CCCC(C)O (configuration not stated)
not listed: [15]
inactive: all other assays above

O=C1c2c(O)ccc(Nc3ccc(CCO)cc3)c2C(=O)c2c([N+](=O)[O-])ccc(O)c21
active: [4] 12 µM | [6] 0.896 µM | [7] 17.7 µM
not listed: [16]
inactive: all other assays above

Brc1nc2ccccc2s1
active: [1] 0.0408 µM | [5] 100 µM | [6] 2.56 µM | [7] 65.1 µM | [12] 100 µM
not listed: [15]
inactive: all other assays above

CCCCCCCCCCCCCCCCC
active: [1] 10.5 µM | [16] 25.6 µM
not listed: [12]
inactive: all other assays above

Nc1c(Br)cc([N+](=O)[O-])cc1Br
not listed: [12] | [15] | [16]
inactive: all other assays above

C=CC(=O)OCC(F)(F)C(F)(F)C(F)(F)C(F)(F)C(F)(F)C(F)(F)C(F)(F)C(F)F
active: [5] 232 µM | [10] 36.9 µM | [16] 5.14 µM
not listed: [12]
inactive: all other assays above

O=C(c1ccccc1)c1ccc(Cl)cc1
active: [16] 44.4 µM
not listed: [12] | [15]
inactive: all other assays above

O=C1c2ccccc2C(=O)c2c(Cl)cccc21
not listed: [12]
inactive: all other assays above
